Results on 10 compounds are retold here after PubChem BioAssay (NCATS).

Assay [1] is described as follows: qHTS profiling of the MIPE4 collection as inhibitors of Plasmodium falciparum (3D7) proliferation (AID 743344). Particulars: P. falciparum 3D7 in erythrocytes, SYBR Green DNA fluorescence, 72 h; at 28.5 µM unless noted. Summed up:
(§1)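 Erythrocytes infected with P. falciparum (0.3% parasitemia, 2.5% hematocrit) incubated with compounds 72 h at 37 C, 5% CO2. Lysis with saponin/Triton buffer containing SYBR Green I, overnight at room temperature in the dark; DNA fluorescence (485/535 nm) normalised to 0.29 uM artemisinin and DMSO.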

Assay [2] can be described thus: qHTS profiling of the MIPE4 collection as inhibitors of Plasmodium falciparum (DD2) proliferation (AID 743345). The note with it: P. falciparum Dd2 in erythrocytes, SYBR Green DNA, 72 h; at 28.5 µM unless noted. Summed up: as §1
A general note: qHTS replaces the single test concentration by a dilution series.

The nature of assay [3]: qHTS profiling of the MIPE4 collection as inhibitors of Plasmodium falciparum (DD2) proliferation (Rep 2) (AID 743346). The note with it: P. falciparum Dd2 in erythrocytes, SYBR Green DNA, 72 h; at 28.5 µM unless noted. Summed up: as §1
Assay [4] can be described thus: qHTS profiling of the MIPE4 collection as inhibitors of Plasmodium falciparum (HB3) proliferation (AID 743347).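 Further: plate controls were DMSO vehicle wells for no effect and artemisinin wells for full effect.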 The note with it: P. falciparum HB3 in erythrocytes, SYBR Green DNA, 72 h; at 28.5 µM unless noted. Summed up: as §1
Assay [5] can be described thus: High-throughput drug toxicity screening in the BPDCN cell line Gen2.2 (AID 1224824). The note with it: Gen2.2 BPDCN cells; at 45.8 µM (top of the series) unless noted. Summed up: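 Seed 500 exponentially growing Gen2.2 cells/well; add compounds by pin tool; incubate 48 h, 37 °C, 5% CO2; add CellTiter-Glo, 15 min RT; read luminescence. % activity vs DMSO (100%) and bortezomib (0%).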

A short description of assay [6]: High-throughput drug toxicity screening in the BPDCN cell line Cal-1 (AID 1224825). The note with it: Cal-1 BPDCN cell viability, qHTS; at 45.8 µM (top of the series) unless noted. Summed up: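 Exponentially growing Cal-1 cells, 500 per well in phenol red-free RPMI with 10% FBS, were exposed to compounds for 48 h at 37 °C, 5% CO2. Viability was read by CellTiter-Glo luminescence and normalised to DMSO (100%) and 9.2 uM bortezomib (0%).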

Assay [7] is described as follows: qHTS assay for measurement of the activity of small molecule inhibitors on Zika virus induced Caspase-3 activity in human iPSC derived neural progenitor cells (hNPCs) (AID 1224857; active means well fitted curve in the direction sought with a large enough effect; an effect the other way counts as inactive or inconclusive; further: % of control where 0% means no effect; nearly all actives have a fitted effect of over 65% in size). In outline:
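Percent inhibition of virus-induced caspase-3/7 luminescence (Caspase-Glo), scaled between uninfected cells and Zika-infected cells. hNPCs received compound 1 hr before ZIKV at 2 FFU/cell, with 6 hours infection at 37 C.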

A short description of assay [8]: qHTS assay for measurement of the activity of small molecule inhibitors on Zika virus induced Caspase-3 activity in human astrocytoma cells (AID 1224859; active means well fitted curve in the direction sought with a large enough effect; an effect the other way counts as inactive or inconclusive;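 further: plate controls were ZIKV-infected untreated cells for no effect and uninfected cells for full effect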). Summed up: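 Luminescent caspase-3/7 read-out (30 min reagent, room temperature) in human SNB-19 cells infected 6 h with ZIKV (2 FFU/cell) after 1 h compound pre-incubation; Data were normalised to uninfected and infected wells.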

Assay [9] is described as follows: qHTS Screen of the MIPE 4.0 Collection Against Ewings Sarcoma (EW8) (AID 1259255; active means well fitted curve in the direction sought with a large enough effect; an effect the other way counts as inactive or inconclusive;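 further: 100% = DMSO-treated cells and 0% = medium-only wells without cells; nearly all actives have a fitted effect of over 35% in size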). In outline:
(§2)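 Compound titrations go onto adherent log-phase cells 4 h after seeding, incubate 48 h at 37C, then CellTiter-Glo luminescence reports viability relative to DMSO and cell-free controls.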

Assay [10] in a line: qHTS profiling for inhibitors of Plasmodium falciparum (3D7) proliferation (AID 743322).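 Further: infected erythrocytes exposed to compound for 72 h before lysis; 100% = DMSO vehicle wells and 0% = 0.29 µM artemisinin.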 Particulars: P. falciparum 3D7 proliferation; at 28.7 µM (top of the series). In outline:
as §1

Assay [11] is described as follows: qHTS profiling for inhibitors of Plasmodium falciparum (DD2) proliferation (AID 743323). The note with it: lower = more inhibition; at 28.7 µM (top of the series). Summed up: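 Parasite proliferation measured via DNA-dye fluorescence, as uninfected erythrocytes lack DNA. Cultures at 0.3% parasitemia and 2.5% hematocrit incubated 72 h with compound; signal scaled between vehicle and 0.29 uM artemisinin wells.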

The nature of assay [12]: qHTS profiling for inhibitors of Plasmodium falciparum (HB3) proliferation (AID 743324; active means well fitted curve in the direction sought with a large enough effect; an effect the other way counts as inactive or inconclusive;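 further: 100% = DMSO vehicle wells and 0% = artemisinin-treated control wells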). Particulars: Plasmodium falciparum HB3 blood-stage proliferation; at 28.7 µM (top of the series). In outline:
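P. falciparum HB3 grown in erythrocytes (0.3% parasitemia, 2.5% hematocrit final) with compound for 72 h at 37 C, 5% CO2. Parasite DNA detected by SYBR Green after saponin/triton lysis overnight; normalized to 0.29 uM artemisinin and DMSO.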

The nature of assay [13]: Identifying Small Molecule Inhibitors of Pancreatic Cancer Stem Cells (A2780, Spheroid) (AID 1259357; active means well fitted curve in the direction sought with a large enough effect; an effect the other way counts as inactive or inconclusive;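 further: compound exposure lasted 48 h before the ATP luminescence read; 100% = DMSO treated cells and 0% = wells without cells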). Particulars: Potency: A2780 spheroid viability. Summed up:
(§3)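 Monolayer and spheroid cultures are compared. Spheroids form over 14 days in stem cell medium on hydrogel-coated low-attachment plates, then are exposed to compound for 48 h before CellTiter-Glo luminescence.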

The nature of assay [14]: qHTS Screen of the MIPE 4.0 Collection Against Ewings Sarcoma (TC32) (AID 1259256; active means well fitted curve in the direction sought with a large enough effect; an effect the other way counts as inactive or inconclusive; further: potency means the concentration at half of the fitted maximal effect; nearly all actives have a fitted effect of over 45% in size). Summed up:
as §2

A short description of assay [15]: Identifying Small Molecule Inhibitors of Pancreatic Cancer Stem Cells (SN12C, Spheroid) (AID 1259360; active means well fitted curve in the direction sought with a large enough effect; an effect the other way counts as inactive or inconclusive;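 further: 100% = DMSO-treated cells and 0% = wells without cells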). Particulars: Potency: SN12C spheroid viability. In outline: as §3

Results filed as inconclusive are left out. Calls of active or inactive are those of the source. Unless noted, how the calls were made is not given here.

In assay [1], `CNC(=O)c1ccc2cc(C3(O)CCn4cncc43)ccc2c1` (stereo not given) registered a parasite growth, % of DMSO control of 84.5%. For the same compound, the parasite growth remaining, % of DMSO control (lower = more inhibition) in assay [2] is 86.6%. Besides, in [3], the parasite growth, % of control (lower = inhibition) came to 74.8%. Also, in assay [4], the growth, % of control is 55%. Also, in [5], the cell viability, % of control (lower = more cytotoxic) amounted to 82.2%. Further, the viability (% of control) in assay [6] was determined as 94.8%. For the same compound, the Potency entry in assay [7], in [8] and in assay [9] was “inactive” throughout.

On to `Oc1ccc(C2CCN(c3ccnc4ccccc34)CC2)cc1O`, for which the parasite growth, % of DMSO control in [1] came to 6.17%. In assay [2], this compound returned a parasite growth remaining, % of DMSO control (lower = more inhibition) of 13.2%. The compound further gave a parasite growth, % of control (lower = inhibition) in [3] of 11.6%. The compound further gave a growth, % of control in [4] of 3.95%. Moreover, the cell viability, % of control (lower = more cytotoxic) in [5] worked out at 31%. Moreover, in assay [6], the viability (% of control) came to 5.01%. The Potency result in [7] and in [8] was “inactive” each time.

Consider `COC[C@@H](c1ccc(C(F)(F)F)cc1)N1CCN(C2(C)CCN(C(=O)c3c(C)ncnc3C)CC2)C[C@H]1C`, for which the parasite growth, % of DMSO control in [1] turned out to be 31.8%. In assay [2], this compound showed a parasite growth remaining, % of DMSO control (lower = more inhibition) of 84.7%. In addition, the parasite growth, % of control (lower = inhibition) in assay [3] worked out at 21.5%. This compound had a growth, % of control in [4] of 28.5%. Moreover, in assay [5], the cell viability, % of control (lower = more cytotoxic) stood at 7.13%. Moreover, in assay [6], the viability (% of control) was 6.85%. In addition, the Potency result in assay [7] and in assay [8] was “inactive” each time.

`NC(=O)NN=Cc1ccc([N+](=O)[O-])o1`: the parasite growth, % of DMSO control in assay [1] amounted to 13.6%. The same compound gave a parasite growth remaining, % of DMSO control (lower = more inhibition) in assay [2] of 48.9%. The compound also registered a parasite growth, % of control (lower = inhibition) in [3] of 14.3%. The cell viability, % of control (lower = more cytotoxic) in assay [5] was 172%. The compound further registered a viability (% of control) in assay [6] of 72.8%. The Potency entry in assay [7] and in assay [8] was “inactive” throughout.

Compound `CO[C@H]1C[C@@H]2CC[C@@H](C)[C@@](O)(O2)C(=O)C(=O)N2CCCC[C@@H]2C(=O)O[C@H]([C@@H](C)C[C@@H]2CC[C@H](O)[C@H](OC)C2)CC(=O)[C@H](C)C=C(C)[C@@H](O)[C@@H](OC)C(=O)[C@H](C)C[C@H](C)C=CC=CC=C1C` registered a parasite growth, % of DMSO control in assay [1] of 5.33%. Also, the parasite growth remaining, % of DMSO control (lower = more inhibition) in assay [2] was 9.31%. Also, the parasite growth, % of control (lower = inhibition) in [3] was determined as 7.75%. The growth, % of control in assay [4] turned out to be 6.63%. Moreover, the cell viability, % of control (lower = more cytotoxic) in assay [5] was found to be 5.13%. Moreover, in [6], the viability (% of control) stood at 2.54%. Besides, the Potency result in assay [7] and in assay [8] was “inactive” throughout.

Regarding `Cc1ccc(C(C)(O)c2nc3ccccc3s2)c(C)c1` (stereo not given), in assay [1], the parasite growth, % of DMSO control was 61.8%. The compound also yielded a parasite growth remaining, % of DMSO control (lower = more inhibition) in [2] of 90.2%. Moreover, the cell viability, % of control (lower = more cytotoxic) in assay [5] stood at 129%. This compound also returned a viability (% of control) in [6] of 6.97%. In addition, the Potency result in assay [7] and in assay [8] was “inactive” throughout.

With `COc1cc(Nc2ncc(F)c(Nc3ccc4c(n3)NC(=O)C(C)(C)O4)n2)cc(OC)c1OC`, in [10], the remaining parasite growth % (stronger effect = lower value) came out at 83%. The compound further registered an activity, percent of control in [11] of 89.1%. The remaining proliferation (% of control), lower = more inhibition in assay [12] turned out to be 58.2%. The compound further returned a parasite growth, % of DMSO control in assay [1] of 5.27%. This compound also showed a parasite growth remaining, % of DMSO control (lower = more inhibition) in [2] of 7%. This compound also gave a parasite growth, % of control (lower = inhibition) in assay [3] of 6.47%. Also, the growth, % of control in assay [4] was 2.09%. In addition, in assay [5], the cell viability, % of control (lower = more cytotoxic) came to 53.6%. The compound further displayed a viability (% of control) in assay [6] of 58.1%. For the same compound, the Potency result in assay [7], in [8] and in assay [13] was “inactive” in each case.

With `CC[C@@H]1C=C(C)C[C@H](C)C[C@H](OC)[C@H]2O[C@@](O)(C(=O)C(=O)N3CCCC[C@@H]3C(=O)O[C@H](C(C)=C[C@@H]3CC[C@H](Cl)[C@H](OC)C3)[C@H](C)[C@@H](O)CC1=O)[C@H](C)C[C@H]2OC`, in assay [1], the parasite growth, % of DMSO control came out at 27.5%. Moreover, the parasite growth remaining, % of DMSO control (lower = more inhibition) in assay [2] amounted to 6.74%. Moreover, the parasite growth, % of control (lower = inhibition) in assay [3] was 17.3%. Also, the growth, % of control in assay [4] came to 64.6%. Also, the cell viability, % of control (lower = more cytotoxic) in [5] stood at 12.7%. In assay [6], the viability (% of control) came to 20.8%. Moreover, the Potency entry in assay [7] and in assay [8] was “inactive” in each case.

As for `O=c1cc(CN2CCOCC2)occ1OCCCCCSc1ccnc2cc(C(F)(F)F)ccc12`, the remaining parasite growth % (stronger effect = lower value) in [10] turned out to be 28.8%. The compound further showed an activity, percent of control in assay [11] of 26.8%. The compound also displayed a remaining proliferation (% of control), lower = more inhibition in assay [12] of 17.5%. This compound showed a parasite growth, % of DMSO control in assay [1] of 36.7%. Further, in assay [2], the parasite growth remaining, % of DMSO control (lower = more inhibition) came out at 56.7%. This compound had a parasite growth, % of control (lower = inhibition) in assay [3] of 33.6%. For the same compound, in assay [4], the growth, % of control amounted to 12.1%. Further, the cell viability, % of control (lower = more cytotoxic) in [5] is 186%. In assay [6], this compound yielded a viability (% of control) of 75.4%. Also, the Potency entry in assay [7] and in assay [8] was “inactive” throughout. Further, in assay [14], the Potency is 18.7 µM (active).

In turn, `COc1ccc(C2CC(c3ccccc3)=NN2c2ccc(S(N)(=O)=O)cc2)cc1` (stereo not given) came in with a remaining parasite growth % (stronger effect = lower value) in assay [10] of 23.3%. In [11], the activity, percent of control is 40.1%. The same compound displayed a remaining proliferation (% of control), lower = more inhibition in [12] of 19.1%. The parasite growth, % of DMSO control in assay [1] amounted to 50.4%. The parasite growth remaining, % of DMSO control (lower = more inhibition) in assay [2] stood at 99.9%. The parasite growth, % of control (lower = inhibition) in assay [3] amounted to 46.5%. This compound gave a growth, % of control in assay [4] of 66%. In addition, in assay [5], the cell viability, % of control (lower = more cytotoxic) worked out at 76.6%. This compound had a viability (% of control) in assay [6] of 27.3%. Also, the Potency result in assay [7], in assay [8] and in assay [15] was “inactive” in each case.
